IDE exosite FP – insulin-degrading enzyme (human) exo-site inhibition. purified IDE, FL-6b probe fluorescence polarization; stronger effect = lower value. hit rate 6.3% among 17,000. AID 1259349. z-score at 20 µM. P14735;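 active = z-score of -3 or lower, meaning strong loss of probe binding signal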;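 note: His-tagged human IDE residues 42-1019 made in E. coli with 30 nM FL-6b probe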
Starred values were filed as active, the others as inactive; ! = not active in a repeat. The full list was thinned out, with hits kept by preference.

SMILES	IDE exosite FP
COc1cccc(NC(=O)N2CC(=O)N3[C@H](CO)[C@H](c4ccc(C5=CCCC5)cc4)[C@@H]3C2)c1	-0.07
COc1cccc(-c2ccc([C@@H]3[C@H](C#N)N(C(=O)c4ccccn4)[C@H]3CO)cc2)c1	-0.56
Cc1cccc(-c2ccc([C@H]3[C@@H](CO)N4CCCCN(C(=O)c5ccc6c(c5)OCO6)C[C@H]34)cc2)c1	-8.1*
CC(C)NC(=O)N1CC(=O)N2[C@H](CO)[C@H](c3ccc(C#CCN(C)C)cc3)[C@@H]2C1	2.6
O=C(c1cccnc1)N1CC[C@@H]2[C@@H](CO)Nc3ccc(C4=CCCCC4)cc3[C@@H]21	1
COc1ccc(-c2ccc([C@@H]3[C@H]4CN(C(=O)C5CCC5)CC(=O)N4[C@H]3CO)cc2)cc1	3.1
C[C@@H]1CN([C@H](C)CO)C(=O)c2ccccc2-c2ccccc2CO[C@@H]1CN(C)C(=O)c1cc(Cl)cc(Cl)c1	0.2
Cc1cccc(-c2ccc([C@@H]3[C@H]4CN(Cc5cncnc5)CCCCN4[C@H]3CO)cc2)c1	-4.7*
Cc1cccc(-c2ccc([C@@H]3[C@H]4CN(C(=O)CN5CCOCC5)CC(=O)N4[C@H]3CO)cc2)c1	-15*
O=C(CN1CCOCC1)N1CCCCN2[C@H](C1)[C@@H](c1ccc(-c3ccccc3F)cc1)[C@@H]2CO	-1.4
C[C@H]1CC=CC[C@H](c2ccc3c(c2)OCO3)NC(=O)[C@H](C)N(C)C(=O)c2ccccc2O1 (mixture of isomers)	-1.8
CCCC#Cc1ccc([C@@H]2[C@@H](CO)N3CCCCN(CC4CCOCC4)C[C@@H]23)cc1	-1.2
O=S(=O)(Cc1ccccc1)N1CCCCN2[C@@H](CO)[C@@H](c3ccc(-c4ccccc4)cc3)[C@@H]2C1	3
C(=C\c1ccc(C2[C@@H]3CN(Cc4cccnc4)C[C@H]2N3)cc1)/c1ccccc1 (stereo not given in full)	-4.8*!
CCCC#Cc1ccc([C@H]2[C@@H](CO)N3C(=O)CN(C(=O)c4ccccn4)C[C@H]23)cc1	3.1
CC(C)NC(=O)N1CCCCN2[C@H](C1)[C@H](c1ccc(C#C[C@H](C)O)cc1)[C@@H]2CO	0.93
CCCNC(=O)N1CC2(CN(C(=O)c3cnccn3)C2)c2c([nH]c3cc(OC)ccc23)[C@H]1CO	1.2
O=C(c1cnccn1)N1CC(=O)N2[C@H](C1)[C@H](c1ccc(C#CCc3ccccc3)cc1)[C@@H]2CO	0.6
O=C(c1cccc(F)c1)N1CC(=O)N2[C@@H](CO)[C@@H](c3ccc(C#Cc4ccc(F)cc4)cc3)[C@@H]2C1	-0.9
COc1ccccc1-c1ccc([C@H]2[C@@H](C#N)N(C(=O)CN(C)C)[C@H]2CO)cc1	-3.7*
CN1CCCCN2[C@H](CO)[C@H](c3ccc(C#Cc4ccccc4F)cc3)[C@@H]2C1	-5.5*
CC(=O)N1[C@H](CO)[C@H](c2ccc(-c3ccccc3)cc2)[C@@H]1CNC(=O)NC(C)C	0.92
O=C1C[C@H](c2ccccc2)C(=O)N[C@@H](c2ccccc2)C/C=C\C[C@@H](c2ccccc2)N1	-0.86
O=C(C[C@H]1C[C@H]2c3cc(NC(=O)C4CCOCC4)ccc3O[C@H]2[C@@H](CO)O1)NCc1cccnc1	-0.87
CCCNC(=O)N1CC2(C1)[C@@H](c1ccccc1)[C@@H](CO)N2C(=O)c1cccnc1	-0.0056
SMILES	IDE exosite FP
CO[C@H]1CC[C@H]2CCN(C)C(=O)[C@@H](C)CN(C)C(=O)c3cc(C#N)ccc3OC[C@H]1O2	0.0054
CC(C)NC(=O)N1CC(=O)N2[C@H](CO)[C@H](c3ccc(/C=C/c4ccccc4)cc3)[C@@H]2C1	-2.1
O=C(c1ccc2c(c1)OCO2)N1CC(=O)N2[C@@H](CO)[C@H](c3ccc(C#Cc4ccccc4)cc3)[C@@H]2C1	-4.3*
O=C(CCN1CCCCC1)NCC[C@H]1CC[C@@H](NS(=O)(=O)c2cccc(Cl)c2)[C@H](CO)O1	-0.58
COc1ccc2c3c([nH]c2c1)[C@@H](CO)N(Cc1ccccc1Cl)CC31CN(C(=O)C2CC2)C1	-3
CC(=O)N1CC(=O)N2[C@H](CO)[C@H](c3ccc(C#Cc4cccnc4)cc3)[C@@H]2C1	2.1
O=C(Nc1ccccc1F)N1CC(=O)N2[C@@H](CO)[C@H](c3ccc(-c4ccc(F)cc4)cc3)[C@@H]2C1	1.4
CN(C)C(=O)c1cccc(-c2ccc([C@H]3[C@H]4CN(C(=O)C5CC5)CC(=O)N4[C@H]3CO)cc2)c1	2.4
COc1ccccc1-c1ccc([C@@H]2[C@H]3CN(C(=O)c4cccnc4)CCCCN3[C@H]2CO)cc1	-4.7*
O=C(c1ccc2c(c1)OCO2)N1CC(=O)N2[C@H](CO)[C@@H](c3ccc(C#CC4CCCC4)cc3)[C@@H]2C1	2.5
O=C(c1cccnc1)N1CCCCN2[C@H](CO)[C@@H](c3ccc(C#Cc4cccnc4)cc3)[C@@H]2C1	-0.3
CO[C@@H]1CN(C)C(=O)c2cc(NC(=O)c3ccc(Oc4ccccc4)cc3)ccc2OC[C@H](C)NC[C@@H]1C	-8*
CN(C)CC#Cc1ccc([C@H]2[C@@H](CO)N3C(=O)CN(C(=O)c4cccc(F)c4)C[C@@H]23)cc1	1

Source: PubChem BioAssay
